# From paper PMC7862700, “An all-to-all approach to the identification of sequence-specific readers for epigenetic DNA modifications on cytosine”
# Experiments:
# Experiment in all cases: DAPPL (digital affinity profiling via proximity ligation, sequencing); 10 mM Tris-HCl pH 7.5, 50 mM NaCl, 1 mM DTT, 4% glycerol, room temperature, 30 min; GST-TFs on glutathione beads, 16-mer random dsDNA library, 0.1% formaldehyde crosslink after washing; high values mean tight binding
# Conditions in all cases: protein: recombinant; tags: N-terminal GST; dsDNA, one strand shown
# FLI1 = molecular target: T1, FLI1 (Homo sapiens, UniProt Q01543 1-452)
# T1 sequence: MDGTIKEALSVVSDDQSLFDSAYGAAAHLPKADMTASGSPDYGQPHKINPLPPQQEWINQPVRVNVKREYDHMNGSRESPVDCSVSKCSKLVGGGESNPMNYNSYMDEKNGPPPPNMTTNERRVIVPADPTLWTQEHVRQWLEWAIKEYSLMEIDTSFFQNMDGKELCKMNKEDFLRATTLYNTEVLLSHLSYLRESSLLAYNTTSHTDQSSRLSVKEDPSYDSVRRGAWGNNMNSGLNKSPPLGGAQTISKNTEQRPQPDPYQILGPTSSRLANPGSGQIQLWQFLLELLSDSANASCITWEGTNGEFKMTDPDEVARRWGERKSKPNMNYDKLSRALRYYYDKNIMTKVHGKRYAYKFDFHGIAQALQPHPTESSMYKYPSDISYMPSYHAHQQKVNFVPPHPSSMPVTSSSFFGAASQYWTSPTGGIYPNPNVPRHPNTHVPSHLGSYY
# How it was run: (§1)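 Human transcription factors fused to GST were expressed in yeast, captured on glutathione beads, given DNA barcodes and pooled with a GST-only negative control. Pools were incubated with 200 nmole of a 16-mer random double-stranded DNA library in Tris/NaCl/DTT/glycerol buffer at room temperature for 30 min. They were then washed, crosslinked with 0.1% formaldehyde, proximity-ligated (BsaI/T4 ligase, 1 h, 37 °C), PCR-amplified and sequenced on an Illumina NextSeq500. Binding signal is each 6-mer's read frequency for a factor divided by its frequency for the GST control.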
# ELK1 = molecular target: T2, ELK1 (Homo sapiens, UniProt P19419 1-428)
# T2 sequence: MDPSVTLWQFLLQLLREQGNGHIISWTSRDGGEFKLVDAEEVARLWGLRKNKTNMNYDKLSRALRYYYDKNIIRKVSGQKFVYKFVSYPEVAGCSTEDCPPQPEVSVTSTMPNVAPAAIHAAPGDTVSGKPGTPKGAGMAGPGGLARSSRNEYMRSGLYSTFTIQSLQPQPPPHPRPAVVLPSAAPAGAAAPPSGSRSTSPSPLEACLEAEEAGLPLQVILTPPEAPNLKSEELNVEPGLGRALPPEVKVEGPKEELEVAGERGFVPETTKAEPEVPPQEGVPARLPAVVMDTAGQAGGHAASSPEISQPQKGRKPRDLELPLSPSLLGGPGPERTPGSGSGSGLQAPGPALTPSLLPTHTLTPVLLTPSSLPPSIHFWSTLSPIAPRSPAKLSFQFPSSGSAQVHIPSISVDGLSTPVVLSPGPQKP
# How it was run: as §1
# GABPA = molecular target: T3, GABPA (Homo sapiens, UniProt Q06546 1-454)
# T3 sequence: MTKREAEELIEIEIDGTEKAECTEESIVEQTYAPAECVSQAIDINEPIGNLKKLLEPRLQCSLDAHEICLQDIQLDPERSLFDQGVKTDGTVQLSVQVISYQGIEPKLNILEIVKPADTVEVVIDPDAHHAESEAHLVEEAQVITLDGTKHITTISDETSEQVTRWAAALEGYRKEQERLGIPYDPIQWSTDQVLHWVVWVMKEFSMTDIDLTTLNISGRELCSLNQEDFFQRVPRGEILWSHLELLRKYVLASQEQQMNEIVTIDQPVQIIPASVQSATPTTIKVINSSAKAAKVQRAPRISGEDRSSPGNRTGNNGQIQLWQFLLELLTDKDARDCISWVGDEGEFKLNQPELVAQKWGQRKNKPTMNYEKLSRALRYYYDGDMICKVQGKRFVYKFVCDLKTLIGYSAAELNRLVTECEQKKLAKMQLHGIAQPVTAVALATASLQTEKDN
# How it was run: as §1
# ERG = molecular target: T4, ERG (Homo sapiens, UniProt P11308 1-479)
# T4 sequence: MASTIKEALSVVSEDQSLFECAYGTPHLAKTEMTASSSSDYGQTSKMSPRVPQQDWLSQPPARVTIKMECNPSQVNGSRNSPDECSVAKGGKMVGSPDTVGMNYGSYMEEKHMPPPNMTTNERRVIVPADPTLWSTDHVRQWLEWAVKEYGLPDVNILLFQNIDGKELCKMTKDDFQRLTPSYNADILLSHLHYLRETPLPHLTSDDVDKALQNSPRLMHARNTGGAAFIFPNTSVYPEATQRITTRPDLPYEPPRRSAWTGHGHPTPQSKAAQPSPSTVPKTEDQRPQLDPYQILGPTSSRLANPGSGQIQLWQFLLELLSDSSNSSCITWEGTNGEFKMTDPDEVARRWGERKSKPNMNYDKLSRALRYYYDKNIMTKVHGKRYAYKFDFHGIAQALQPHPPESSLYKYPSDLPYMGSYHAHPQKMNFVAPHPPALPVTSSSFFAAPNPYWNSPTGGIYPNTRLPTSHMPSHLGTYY
# How it was run: as §1
# ELF1 = ELF1 (Homo sapiens, UniProt P32519 1-619)
# Chain of ELF1 (P32519 whole entry): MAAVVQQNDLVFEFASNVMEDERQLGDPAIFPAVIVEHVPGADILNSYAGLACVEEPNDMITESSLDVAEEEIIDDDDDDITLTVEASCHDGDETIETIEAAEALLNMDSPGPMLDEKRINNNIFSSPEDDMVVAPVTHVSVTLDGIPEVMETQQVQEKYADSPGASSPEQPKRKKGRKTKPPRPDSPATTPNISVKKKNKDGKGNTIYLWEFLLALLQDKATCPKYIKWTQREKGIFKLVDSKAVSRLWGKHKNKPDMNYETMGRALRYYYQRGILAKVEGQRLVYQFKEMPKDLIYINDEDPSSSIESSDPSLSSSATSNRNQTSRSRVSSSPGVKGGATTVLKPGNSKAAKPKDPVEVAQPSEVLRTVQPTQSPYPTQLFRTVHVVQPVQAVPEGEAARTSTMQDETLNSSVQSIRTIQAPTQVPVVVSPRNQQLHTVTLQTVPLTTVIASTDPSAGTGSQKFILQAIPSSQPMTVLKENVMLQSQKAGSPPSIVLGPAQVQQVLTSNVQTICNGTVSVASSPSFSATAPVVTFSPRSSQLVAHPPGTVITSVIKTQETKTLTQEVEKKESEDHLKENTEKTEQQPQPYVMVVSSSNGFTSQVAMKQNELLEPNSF
# How it was run: as §1
# EHF = molecular target: T5, EHF (Homo sapiens, UniProt Q9NZC4 1-300)
# T5 sequence: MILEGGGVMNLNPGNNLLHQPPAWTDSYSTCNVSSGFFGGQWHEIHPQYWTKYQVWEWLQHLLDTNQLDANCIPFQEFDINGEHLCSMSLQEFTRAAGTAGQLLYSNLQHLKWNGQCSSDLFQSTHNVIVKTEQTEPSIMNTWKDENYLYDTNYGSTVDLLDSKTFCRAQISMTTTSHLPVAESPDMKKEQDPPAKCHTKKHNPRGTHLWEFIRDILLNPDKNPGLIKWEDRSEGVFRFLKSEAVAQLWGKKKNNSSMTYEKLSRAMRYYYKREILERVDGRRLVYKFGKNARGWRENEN
# How it was run: as §1
# SPI1 = SPI1 (Homo sapiens, UniProt P17947 1-270)
# How it was run: as §1
# SPIB = SPIB (Homo sapiens, UniProt Q01892 1-262)
# Chain of SPIB (Q01892 whole entry): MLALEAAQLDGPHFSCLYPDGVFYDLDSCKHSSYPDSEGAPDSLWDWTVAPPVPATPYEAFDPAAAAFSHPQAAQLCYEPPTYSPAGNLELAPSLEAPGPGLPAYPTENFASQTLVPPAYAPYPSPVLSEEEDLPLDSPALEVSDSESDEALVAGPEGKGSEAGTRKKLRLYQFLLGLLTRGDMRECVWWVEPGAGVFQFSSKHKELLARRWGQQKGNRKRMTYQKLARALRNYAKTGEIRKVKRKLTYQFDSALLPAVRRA
# How it was run: as §1
# ELK3 = molecular target: T6, ELK3 (Homo sapiens, UniProt P41970 1-407)
# T6 sequence: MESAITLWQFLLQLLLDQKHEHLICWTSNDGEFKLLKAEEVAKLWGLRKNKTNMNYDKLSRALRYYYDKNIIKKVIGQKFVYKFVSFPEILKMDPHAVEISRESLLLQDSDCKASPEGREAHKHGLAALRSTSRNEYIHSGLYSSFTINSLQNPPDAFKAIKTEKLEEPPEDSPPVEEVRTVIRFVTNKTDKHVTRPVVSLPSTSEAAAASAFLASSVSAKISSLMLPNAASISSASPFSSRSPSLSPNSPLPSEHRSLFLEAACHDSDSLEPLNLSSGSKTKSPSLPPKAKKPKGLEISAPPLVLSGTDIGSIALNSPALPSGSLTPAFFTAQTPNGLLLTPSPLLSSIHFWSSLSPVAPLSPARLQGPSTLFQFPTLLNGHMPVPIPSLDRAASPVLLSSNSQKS
# How it was run: as §1
sequence,measurement,setting,value
TCATGG,binding signal,FLI1,"1.11 fold enrichment (6-mer frequency, TF over GST control)"
same,binding signal,ELK1,"1.05 fold enrichment (6-mer frequency, TF over GST control)"
same,binding signal,GABPA,"1.11 fold enrichment (6-mer frequency, TF over GST control)"
same,binding signal,ERG,"1.15 fold enrichment (6-mer frequency, TF over GST control)"
same,binding signal,ELF1,"1.18 fold enrichment (6-mer frequency, TF over GST control)"
same,binding signal,EHF,"1.12 fold enrichment (6-mer frequency, TF over GST control)"
same,binding signal,SPI1,"1.08 fold enrichment (6-mer frequency, TF over GST control)"
same,binding signal,SPIB,"1.11 fold enrichment (6-mer frequency, TF over GST control)"
same,binding signal,ELK3,"1.16 fold enrichment (6-mer frequency, TF over GST control)"
ACTCAC,binding signal,FLI1,"1.22 fold enrichment (6-mer frequency, TF over GST control)"
same,binding signal,ELK1,"1.31 fold enrichment (6-mer frequency, TF over GST control)"
same,binding signal,GABPA,"1.27 fold enrichment (6-mer frequency, TF over GST control)"
same,binding signal,ERG,"1.17 fold enrichment (6-mer frequency, TF over GST control)"
same,binding signal,ELF1,"1.18 fold enrichment (6-mer frequency, TF over GST control)"
same,binding signal,EHF,"1.24 fold enrichment (6-mer frequency, TF over GST control)"
same,binding signal,SPI1,"1.23 fold enrichment (6-mer frequency, TF over GST control)"
same,binding signal,SPIB,"1.44 fold enrichment (6-mer frequency, TF over GST control)"
same,binding signal,ELK3,"1.35 fold enrichment (6-mer frequency, TF over GST control)"
AAGGAA,binding signal,FLI1,"1.19 fold enrichment (6-mer frequency, TF over GST control)"
same,binding signal,ELK1,"1.27 fold enrichment (6-mer frequency, TF over GST control)"
same,binding signal,GABPA,"1.2 fold enrichment (6-mer frequency, TF over GST control)"
same,binding signal,ERG,"1.44 fold enrichment (6-mer frequency, TF over GST control)"
same,binding signal,ELF1,"1.25 fold enrichment (6-mer frequency, TF over GST control)"
same,binding signal,EHF,"1.48 fold enrichment (6-mer frequency, TF over GST control)"
same,binding signal,SPI1,"1.48 fold enrichment (6-mer frequency, TF over GST control)"
same,binding signal,SPIB,"1.29 fold enrichment (6-mer frequency, TF over GST control)"
same,binding signal,ELK3,"1.21 fold enrichment (6-mer frequency, TF over GST control)"
TCTCAT,binding signal,FLI1,"1.3 fold enrichment (6-mer frequency, TF over GST control)"
same,binding signal,ELK1,"1.36 fold enrichment (6-mer frequency, TF over GST control)"
same,binding signal,GABPA,"1.34 fold enrichment (6-mer frequency, TF over GST control)"
same,binding signal,ERG,"1.2 fold enrichment (6-mer frequency, TF over GST control)"
same,binding signal,ELF1,"1.36 fold enrichment (6-mer frequency, TF over GST control)"
same,binding signal,EHF,"1.31 fold enrichment (6-mer frequency, TF over GST control)"
same,binding signal,SPI1,"1.37 fold enrichment (6-mer frequency, TF over GST control)"
same,binding signal,SPIB,"1.33 fold enrichment (6-mer frequency, TF over GST control)"
same,binding signal,ELK3,"1.29 fold enrichment (6-mer frequency, TF over GST control)"
GCACAT,binding signal,FLI1,"1.16 fold enrichment (6-mer frequency, TF over GST control)"
same,binding signal,ELK1,"1.05 fold enrichment (6-mer frequency, TF over GST control)"
same,binding signal,GABPA,"1.16 fold enrichment (6-mer frequency, TF over GST control)"
same,binding signal,ERG,"1.2 fold enrichment (6-mer frequency, TF over GST control)"
same,binding signal,ELF1,"1.1 fold enrichment (6-mer frequency, TF over GST control)"
same,binding signal,EHF,"1.14 fold enrichment (6-mer frequency, TF over GST control)"
same,binding signal,SPI1,"1.14 fold enrichment (6-mer frequency, TF over GST control)"
same,binding signal,SPIB,"1.08 fold enrichment (6-mer frequency, TF over GST control)"
same,binding signal,ELK3,"1.17 fold enrichment (6-mer frequency, TF over GST control)"
TCCCTG,binding signal,FLI1,"1.28 fold enrichment (6-mer frequency, TF over GST control)"
same,binding signal,ELK1,"1.25 fold enrichment (6-mer frequency, TF over GST control)"
same,binding signal,GABPA,"1.36 fold enrichment (6-mer frequency, TF over GST control)"
same,binding signal,ERG,"1.28 fold enrichment (6-mer frequency, TF over GST control)"
same,binding signal,ELF1,"1.32 fold enrichment (6-mer frequency, TF over GST control)"
same,binding signal,EHF,"1.33 fold enrichment (6-mer frequency, TF over GST control)"
same,binding signal,SPI1,"1.29 fold enrichment (6-mer frequency, TF over GST control)"
same,binding signal,SPIB,"1.35 fold enrichment (6-mer frequency, TF over GST control)"
same,binding signal,ELK3,"1.14 fold enrichment (6-mer frequency, TF over GST control)"
CTTTCG,binding signal,FLI1,"1.1 fold enrichment (6-mer frequency, TF over GST control)"
same,binding signal,ELK1,"1.21 fold enrichment (6-mer frequency, TF over GST control)"
same,binding signal,GABPA,"1.26 fold enrichment (6-mer frequency, TF over GST control)"
same,binding signal,ERG,"1.15 fold enrichment (6-mer frequency, TF over GST control)"
same,binding signal,ELF1,"1.3 fold enrichment (6-mer frequency, TF over GST control)"
same,binding signal,EHF,"1.3 fold enrichment (6-mer frequency, TF over GST control)"
same,binding signal,SPI1,"1.23 fold enrichment (6-mer frequency, TF over GST control)"
same,binding signal,SPIB,"1.39 fold enrichment (6-mer frequency, TF over GST control)"
same,binding signal,ELK3,"1.27 fold enrichment (6-mer frequency, TF over GST control)"
GTACAC,binding signal,FLI1,"1.18 fold enrichment (6-mer frequency, TF over GST control)"
same,binding signal,ELK1,"1.31 fold enrichment (6-mer frequency, TF over GST control)"
same,binding signal,GABPA,"1.18 fold enrichment (6-mer frequency, TF over GST control)"
same,binding signal,ERG,"1.29 fold enrichment (6-mer frequency, TF over GST control)"
same,binding signal,ELF1,"1.17 fold enrichment (6-mer frequency, TF over GST control)"
same,binding signal,EHF,"1.14 fold enrichment (6-mer frequency, TF over GST control)"
same,binding signal,SPI1,"1.18 fold enrichment (6-mer frequency, TF over GST control)"
same,binding signal,SPIB,"1.18 fold enrichment (6-mer frequency, TF over GST control)"
same,binding signal,ELK3,"1.23 fold enrichment (6-mer frequency, TF over GST control)"
